This is an account of results in PubChem BioAssay AID623996 (NMMLSC, 2012).

This assay has as its target Multidrug resistance protein CDR1 (Candida albicans) (UniProt P43071). Kind of assay: CaCdr1 efflux pump inhibitor potency, dose response, singleplex, Cherry Pick2 set (AID 623996).

Entries with a potency or affinity are not part of this list. Active and inactive are the calls of the source.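 The calls were made as follows: active = fitted concentration giving half the maximal Nile Red retention below 100 µM; inactive = the rest.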

Sequence of Multidrug resistance protein CDR1 (Candida albicans) (P43071 whole entry, looked up): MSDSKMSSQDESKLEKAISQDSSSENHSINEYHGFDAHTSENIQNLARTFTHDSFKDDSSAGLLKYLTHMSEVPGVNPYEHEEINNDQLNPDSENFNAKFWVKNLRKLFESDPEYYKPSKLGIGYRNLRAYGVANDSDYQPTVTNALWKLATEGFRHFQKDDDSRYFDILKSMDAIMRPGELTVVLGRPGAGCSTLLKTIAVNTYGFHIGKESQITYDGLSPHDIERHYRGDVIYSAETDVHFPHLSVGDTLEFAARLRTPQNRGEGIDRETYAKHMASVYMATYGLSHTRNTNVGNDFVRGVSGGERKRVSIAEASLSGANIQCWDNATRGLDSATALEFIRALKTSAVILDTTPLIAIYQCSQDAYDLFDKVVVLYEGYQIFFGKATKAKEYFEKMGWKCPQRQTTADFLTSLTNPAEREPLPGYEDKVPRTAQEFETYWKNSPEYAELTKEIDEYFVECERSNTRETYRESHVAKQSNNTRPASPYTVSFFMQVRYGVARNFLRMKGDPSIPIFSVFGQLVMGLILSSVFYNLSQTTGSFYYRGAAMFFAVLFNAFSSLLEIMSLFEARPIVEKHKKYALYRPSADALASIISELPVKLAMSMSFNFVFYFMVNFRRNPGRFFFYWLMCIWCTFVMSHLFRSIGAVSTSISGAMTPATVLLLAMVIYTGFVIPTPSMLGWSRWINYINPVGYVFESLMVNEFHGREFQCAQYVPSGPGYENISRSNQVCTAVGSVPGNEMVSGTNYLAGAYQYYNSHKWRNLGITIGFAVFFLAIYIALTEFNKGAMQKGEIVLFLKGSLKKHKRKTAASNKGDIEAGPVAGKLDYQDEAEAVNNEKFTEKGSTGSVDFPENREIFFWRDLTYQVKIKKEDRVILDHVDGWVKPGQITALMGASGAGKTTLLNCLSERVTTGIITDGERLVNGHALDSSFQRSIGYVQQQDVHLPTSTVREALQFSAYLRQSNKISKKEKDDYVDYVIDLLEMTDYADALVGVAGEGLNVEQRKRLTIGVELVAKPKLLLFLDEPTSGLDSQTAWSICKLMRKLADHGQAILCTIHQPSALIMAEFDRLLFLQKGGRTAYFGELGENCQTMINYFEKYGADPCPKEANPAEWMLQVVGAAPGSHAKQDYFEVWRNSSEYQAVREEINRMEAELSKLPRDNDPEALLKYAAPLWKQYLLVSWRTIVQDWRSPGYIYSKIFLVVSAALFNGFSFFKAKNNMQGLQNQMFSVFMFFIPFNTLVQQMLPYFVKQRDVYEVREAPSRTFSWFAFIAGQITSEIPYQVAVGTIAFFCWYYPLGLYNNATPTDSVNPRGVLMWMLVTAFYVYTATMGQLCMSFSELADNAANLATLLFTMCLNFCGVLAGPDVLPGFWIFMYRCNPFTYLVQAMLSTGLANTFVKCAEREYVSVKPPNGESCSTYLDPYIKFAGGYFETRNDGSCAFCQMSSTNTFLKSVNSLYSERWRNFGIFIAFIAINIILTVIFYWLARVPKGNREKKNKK

As for `Cc1ccc(O)c(C(=O)c2cnc3c(c2)CN(C)C(=O)N3)c1`, the result was inactive.
Take `COc1ccc(C2CC(c3ccccc3)=NN2c2ccc(S(N)(=O)=O)cc2)cc1` (stereo not drawn): the molecule was called inactive.
The entry for `Cc1ccc2sc(N(CCCN(C)C)C(=O)c3ccc(Br)s3)nc2c1C` is “inactive”; for `N#CC(C(=O)NCc1ccccc1)c1nc2ccccc2nc1N1CCCC1` (stereo not drawn) it is “inactive”.
The entry for `COc1cc(OC)c2c(-c3ccccc3)cc(=O)oc2c1C(CCN1CCCC(C)C1)c1ccc(N(C)C)cc1` (stereo not drawn) is “inactive”; for `COc1ccc(CNC(=O)C(C#N)c2nc3ccccc3nc2N2CCN(C)CC2)cc1` (stereo not drawn) it is “inactive”.
The entry for `CCCCNC(=O)C1CCC(CNc2nc(=S)[nH]c3ccccc23)CC1` (stereo not drawn) is “inactive”.
Consider `NC1=NC[C@H](Cc2ccc(O)cc2)N1CCCCC1CCCCC1`, for which the call was inactive.
`NC1=NC[C@H](Cc2ccccc2)N1CCCCC1CCCCC1`: the result was inactive.
The entry for `Nc1ccc(C(=O)OCCc2ccccc2)cc1` is “inactive”; for `Cc1ccc(C2CC(c3ccccc3)=NN2c2ccc(S(N)(=O)=O)cc2)cc1` (stereo not drawn) it is “inactive”; for `COc1ccc(CN2C(=O)C(C)Nc3ncnc(N4CCN(c5ccccc5)CC4)c32)cc1` (stereo not drawn) it is “inactive”.
For the molecule `COc1ccc(C2CC(c3cccc(OC)c3)=NN2c2ccc(S(N)(=O)=O)cc2)cc1` (stereo not drawn), the molecule was classed as inactive.
The entry for `Cc1ccc2c(c1)[C@H]1[C@H](CO2)[C@H](c2ccccc2)[C@]2(C)C(=O)Nc3cc(F)c(F)cc3C(=O)N12` is “inactive”; for `O=C(c1ccoc1)N1CCC2(CC1)Oc1ccc(F)cc1C(=O)C21CC(c2ccc(Cl)cc2)=NO1` (stereo not drawn) it is “inactive”.
Regarding `Cc1cccc(C2CC(c3ccccc3)=NN2c2ccc(S(N)(=O)=O)cc2)c1` (stereo not drawn), the result was inactive.
The entry for `CC1CN(c2nc3ccccc3nc2C(C#N)C(=O)NCc2ccc3c(c2)OCO3)CC(C)O1` (stereo not drawn) is “inactive”; for `Cc1ccc(O)c(C(=O)c2cnc3c(c2)CN(CCC(C)C)C(=O)N3)c1` it is “inactive”.
